We go through 40 compounds from ChEMBL document CHEMBL4513135, “CO-ADD screening of IQOG CSIS (Spain) compounds”.

Molecules are shown by their SMILES. “And” between values parts separate entries of the source, which are not always exact repeats. Equal entries are not always repeated. Measured potencies and affinities stand elsewhere.

For one experiment, the system named is Staphylococcus aureus. The note with it: Concentration 32 ug.mL-1, ASSAY_TEST Inhibition of Bacterial Growth, detection method Absorption (OD600), MEDIA CAMHB, plate type 384well, NBS, CORNING #3640, time 18 hr.
In a further experiment the test system is Escherichia coli. As to conditions: Concentration 32 ug.mL-1, ASSAY_TEST Inhibition of Bacterial Growth, detection method Absorption (OD600), MEDIA CAMHB, plate type 384well, NBS, CORNING #3640, time 18 hr.

With `N#Cc1c(N)nc(NCc2ccccc2)c(C#N)c1-c1ccccc1`, the Inhibition (usually the drop in the measured response relative to a control, in per cent) in the experiment with Staphylococcus aureus was -2.03%; in the experiment with Escherichia coli, -5.8%.
For the compound `Clc1ccc(-c2cn3ccccc3n2)cc1`, the Inhibition in the experiment with Staphylococcus aureus turned out to be 13.75%; in the experiment with Escherichia coli, 15.37%.
For `COC(=O)C(=Cc1ccc(OC)cc1)NC(C)=O` the same measures were 16.29% and 8.29%.
Turning to `CC(=NNC(N)=O)c1c[nH]c2ccccc12`, the values for the Inhibition in the experiment with Staphylococcus aureus and in the experiment with Escherichia coli were 2.54% and 16.24%, respectively.
Regarding `COc1ccc2cc(C3C4=C(CC(C)(C)CC4=O)Oc4nc5c(c(N)c43)CCC5)c(Cl)nc2c1` (stereo not given), the Inhibition came out at 18.17% with Staphylococcus aureus and 11.31% in the experiment on Escherichia coli.
For `N#Cc1cc(C#N)c(NC2CCN(Cc3ccccc3)CC2)nc1N`, the Inhibition with Staphylococcus aureus (32 ug/mL) was 23.9% and 14.84%; in the experiment with Escherichia coli (32 ug/mL), -6.37% and -14.46%.
In the case of `COc1ccc2c(c1)cc(/C=C/[N+](=O)[O-])n2C`, the Inhibition in the experiment on Staphylococcus aureus came out at 10.15%; with Escherichia coli, 1.2%.
Regarding `Cc1nc(Nc2ccccc2)c2c(C)nn(-c3ccccc3)c2n1`, the Inhibition with Staphylococcus aureus is 15.21%; in the experiment with Escherichia coli, 8.02%.
The corresponding values for `N#Cc1c(N)nc(N2CCOCC2)c(C#N)c1-c1ccccc1` are 7.58% and 0.53%.
The corresponding values for `CCOC(=O)C1=C(C)NC(N)=C(C#N)C1c1ccc(OC)cc1` (stereo not given) are 20.75% and -7.34%.
For the compound `N#Cc1c(N)nc2c(c1-c1ccccc1)CN(Cc1ccccc1)CC2`, the Inhibition in the experiment with Staphylococcus aureus is recorded as 12.81%; with Escherichia coli, 10.61%.
For `COC(=O)C(=Cc1ccc([N+](=O)[O-])cc1)NC(=O)c1ccccc1` the same measures were 7.69% and 6.65%.
The corresponding values for `C#CCNc1nc(NCCCCC2CCN(Cc3ccccc3)CC2)c(C#N)cc1C#N` are 5% and -12.03%.
Regarding `CCOC(=O)C1=C(C)Nc2nc3c(c(N)c2C1c1cccc(OC)c1)CCCC3` (stereo not given), the Inhibition is listed as 17.18% in the experiment on Staphylococcus aureus and -19.26% in the experiment with Escherichia coli.
The corresponding values for `Br.C#CCNCC` are 25.79% and 18.7%.
Turning to `Cc1cnc2ccc(Cl)cn12`, the Inhibition in the experiment on Staphylococcus aureus was determined as 9.7%; in the experiment with Escherichia coli, 8.76%.
For `Cc1n[nH]c2c1C(c1ccc([N+](=O)[O-])cc1)C(C#N)=C(N)O2` (stereo not given) the same measures were 4.71% and 12.5%.
Turning to `O=C1OC(c2ccccc2)=NC1=Cc1ccc([N+](=O)[O-])cc1`, the Inhibition in the experiment on Staphylococcus aureus worked out at 5.7%; in the experiment on Escherichia coli it was 7.71%.
The corresponding values for `Cc1[nH]nc2c1C(c1cccc([N+](=O)[O-])c1)C(C#N)=C(N)O2` (stereo not given) are 7.57% and 4.04%.
For `COC1(N)Oc2ccc3ccccc3c2C(c2ccccc2)C1(Br)C#N` (stereo not given) the same measures were 16.73% and 20.49%.
Take `CNC(=O)c1cc2cc(OC)ccc2[nH]1`: the Inhibition is 5.66% in the experiment with Staphylococcus aureus and -0.98% in the experiment on Escherichia coli.
As for `O=C(NNCCc1ccccc1)c1cc2ccccc2[nH]1`, the Inhibition with Staphylococcus aureus is -6.37%; in the experiment on Escherichia coli, -5.83%.
`CC1CC(=O)Nc2c1c(Cl)nc1nc3c(c(N)c21)CCCC3` (stereo not given): the Inhibition in the experiment with Staphylococcus aureus is recorded as 34.68%; in the experiment with Escherichia coli it was -17.09%.
For `COc1ccc(C2C(C#N)=C(Cl)Oc3c2ccc2ccccc32)cc1OC` (stereo not given) the same measures were -3.84% and -30%.
In the case of `Cn1c(C(=O)N2CCOCC2)cc2cc(OCCCC3CCN(Cc4ccccc4)CC3)ccc21`, the Inhibition in the experiment on Staphylococcus aureus was 23.07%; in the experiment with Escherichia coli, -10.59%.
The corresponding values for `C1CNCCNCCNCCNC1` are 30% and 9.31%.
The corresponding values for `C#CCNc1nc(NC2CCN(Cc3ccccc3)CC2)c(C#N)c(-c2ccccc2)c1C#N` are -5.25% and -23.87%.
`CC(C)NNC(=O)Cc1c[nH]c2ccccc12`: the Inhibition was 11.42% in the experiment on Staphylococcus aureus and 9.11% with Escherichia coli.
The corresponding values for `Cc1ccc(/C=N/NC(=O)c2c[nH]c3ccccc23)cc1` are 6.96% and 7.51%.
Regarding `CSC1=NC(=Cc2ccccc2)C(=O)N1C`, the Inhibition in the experiment on Staphylococcus aureus turned out to be 5.89%; in the experiment with Escherichia coli, 10.03%.
The corresponding values for `CN1C/C(=C\Cl)n2c1c(C#N)c(-c1ccccc1)c(C#N)c2=O` are 14.24% and -33.76%.
In the case of `N#CC1(Br)C(=NBr)Oc2c(ccc3ccccc23)C1c1ccccc1[N+](=O)[O-]` (stereo not given), the Inhibition in the experiment with Staphylococcus aureus was 52.21%; with Escherichia coli, -16.66%.
As for `CC(=O)Nc1nn(C)c2nc3nc4c(c(N)c3cc12)CCCC4`, the Inhibition in the experiment on Staphylococcus aureus (32 ug/mL) is 26.15% and 21.32%; in the experiment with Escherichia coli (32 ug/mL), -7.37% and -4.67%.
For `Cc1ccccc1-c1c(C=N)c(N)nc2c1S(=O)(=O)OC2(C)C`, the Inhibition was determined as 11.29% in the experiment on Staphylococcus aureus and 8.66% with Escherichia coli.
For `CC1=C(C(=O)N2[C@@H]3C[C@H]4CCC3(CS2(=O)=O)C4(C)C)C(c2ccccc2)C(C#N)=C(N)O1` (stereo not given in full) the same measures were -1.02% and 15%.
Take `Cc1nc2c3cnn(-c4ccccc4)c3nc(C)n2n1`: the figures for the Inhibition in the experiment on Staphylococcus aureus and in the experiment with Escherichia coli were 14.43% and 10.35%, respectively.
Consider `N#Cc1c(Cl)nc(Sc2ccccc2)c(C#N)c1-c1ccccc1`, for which the Inhibition with Staphylococcus aureus is reported as 3.48%; in the experiment with Escherichia coli, -17.27%.
Take `Cn1c(C(=O)NCc2ccccc2)cc2cc(OCCCC3CCN(Cc4ccccc4)CC3)ccc21`: the Inhibition is reported as 21.45% with Staphylococcus aureus and -9.22% with Escherichia coli.
For `N#Cc1cccnc1N`, the results for the Inhibition in the experiment with Staphylococcus aureus and in the experiment on Escherichia coli were 27.07% and -3.89%, respectively.
Turning to `N#Cc1c(N)nc(NCCCC2CCN(Cc3ccccc3)CC2)c(C#N)c1-c1ccccc1`, the Inhibition is listed as 56.22% in the experiment on Staphylococcus aureus and -16.73% in the experiment on Escherichia coli.
